# From PubChem BioAssay
# Mtb FBA inh – inhibitors of M. tuberculosis fructose-bisphosphate aldolase. 360,000 compounds, 2.3% hits. AID 588726. inhibition, % at 1 µM. purified M. tuberculosis FBA, fluorescence read-out; in the data active means inhibition above about 27%;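 further: 0% = vehicle and 100% = reference inhibitor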
# CCHFV vOTU inh – blocks the CCHF virus ovarian tumor domain protease; CCHFV vOTU protease, Pep-AMC fluorescence; inhibition, % at 11.5 µM; 370,000 compounds, 0.55% hits; further: 0% = vehicle wells with enzyme and 100% = no enzyme wells
# RecA splice inh – Mtb RecA intein splicing inhibition; cell-free RecA intein splicing, fluorescence; inhibition, % (test concentration not listed); 290,000 compounds, 0.75% hits; in the data active means inhibition above about 30%;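 further: 0% = vehicle wells and 100% = reference inhibitor control wells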
# Target sequence (P9WHJ3 whole entry, looked up, canonical isoform): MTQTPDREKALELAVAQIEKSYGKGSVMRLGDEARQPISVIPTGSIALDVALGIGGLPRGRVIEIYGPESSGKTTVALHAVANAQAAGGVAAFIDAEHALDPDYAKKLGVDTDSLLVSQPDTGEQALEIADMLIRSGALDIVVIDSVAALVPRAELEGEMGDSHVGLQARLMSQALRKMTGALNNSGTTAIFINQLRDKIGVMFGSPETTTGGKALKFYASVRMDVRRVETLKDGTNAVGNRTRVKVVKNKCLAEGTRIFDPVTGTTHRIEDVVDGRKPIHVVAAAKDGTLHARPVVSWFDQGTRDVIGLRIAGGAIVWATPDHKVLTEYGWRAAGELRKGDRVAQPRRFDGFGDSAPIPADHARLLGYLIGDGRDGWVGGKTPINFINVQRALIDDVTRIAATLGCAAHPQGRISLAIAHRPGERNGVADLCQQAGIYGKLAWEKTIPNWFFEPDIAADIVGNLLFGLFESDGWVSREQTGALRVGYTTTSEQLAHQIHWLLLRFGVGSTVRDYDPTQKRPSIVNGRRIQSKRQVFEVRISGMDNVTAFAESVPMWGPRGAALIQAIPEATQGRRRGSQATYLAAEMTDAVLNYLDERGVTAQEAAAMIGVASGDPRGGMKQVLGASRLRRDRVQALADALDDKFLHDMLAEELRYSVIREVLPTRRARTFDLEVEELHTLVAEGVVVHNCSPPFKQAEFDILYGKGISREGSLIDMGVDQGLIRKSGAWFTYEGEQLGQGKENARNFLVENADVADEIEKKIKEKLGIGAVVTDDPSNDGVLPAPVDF
# 3CLpro inhibitor – SARS-CoV 3CLpro protease inhibition; 290,000 compounds, 0.14% hits; AID 1706; recombinant SARS-CoV 3CLpro, quenched FRET peptide cleavage; P0C6X7; inhibition, % at 6 µM; in the data active means inhibition above about 12%
# DUSP3 inh – inhibitors of human VHR1 phosphatase (DUSP3) | P51452 | recombinant VHR phosphatase, pNPP absorbance | inhibition, % at 13.3 µM | 290,000 compounds, 0.52% hits; in the data active means inhibition above about 50%
# GDH-TPI counter – GDH-TPI coupled enzyme inhibition counter-screen; inhibition, % at 4.8 µM; GDH-TPI coupled enzyme counterscreen, NADH absorbance; 360,000 compounds, 1.2% hits;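 further: 0% = DMSO wells and 100% = wells lacking the enzyme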
# Active calls of the source: *; i = inactive; . = not tested or not shown; + = active, no number. Most compounds without a hit are left out; they make up all but 4.7% or so of the library. Unless noted, no stated cut-off is given here; in the data, active means inhibition above about 30%; inactive means the rest.
SMILES,Mtb FBA inh,CCHFV vOTU inh,RecA splice inh,3CLpro inhibitor,DUSP3 inh,GDH-TPI counter
CCOC(=O)N1CCC(NC(=O)c2cccn3c(=O)c4cc(Br)ccc4nc23)CC1,1.2,5.3,-4.1,1.4,83.6*,16.8
CN1CCN(C(=O)C[C@@H]2CC[C@@H]3[C@H](COC[C@@H](O)CN3Cc3cccc(Cl)c3)O2)CC1,.,-1.5,.,.,.,.
O=C(CSc1nnc(-c2cccnc2)n1-c1ccc(Cl)cc1)c1ccc2ccccc2c1,.,5.4,.,.,.,.
CC1C=CCC2C(=O)N(c3ccc(OC(=O)c4ccco4)cc3)C(=O)C12 (stereo unspecified),0.3,-11.3,7.2,-3.8,11.8,2.4
O=C(NCc1cccnc1)c1ccc(=O)oc1,-0.7,24.8,1.2,-1.9,7.1,43.4*
CCCc1cc(C(F)(F)F)c(C#N)c(=O)[nH]1,156.0*,-170.0,-2.6,4.2,21.8,11.2
Cc1ccccc1C(=O)Nc1cccc(NC(=O)c2ccc(-c3ccc(Br)cc3)o2)c1,-1.6,13.1,3.0,2.6,21.3,33.7*
CCCCC1(C)OC(=O)C(=Cc2c[nH]c3ccccc23)C(=O)O1 (stereo unspecified),-1.3,6.6,-0.1,-6.0,29.5,5.5
Cc1[nH]n(-c2ccccc2)c(=O)c1N=Nc1ccc(Cl)cc1,-0.9,-10.3,2.3,-1.3,13.9,-1.4
CCCCNC(=S)NNc1c(Cl)cc(Cl)cc1Cl,4.9,3.4,-10.6,-0.5,51.3*,-4.4
O=C1NN(c2ccccc2)C(=O)/C1=C/c1ccc(-c2ccc(C(=O)O)cc2)o1,-2.2,-3.0,-7.9,1.8,-3.5,-1.5
CC1CCN(C2=C(NS(=O)(=O)c3ccccc3)C(=O)c3ccccc3C2=O)CC1,0.3,0.9,7.9,7.0,-23.4,0.0
O=C(NCc1cccc(Cl)c1)c1ccc2nc[nH]c2c1,3.0,-6.9,0.6,1.8,55.6*,10.3
N=c1oc2ccc3ccccc3c2cc1-c1nnc2n1CCCCC2,+,-318.4,.,-1.1,9.5,17.5
CCCOc1ccc(-c2nc(C#N)c(N3CCC(C(N)=O)CC3)o2)cc1,+,-45.6,-1.0,-2.7,17.4,26.9
CNc1ccccc1C(=O)OCC(C)=O,62.5*,.,-4.3,0.9,0.2,6.9
COc1ccc(C(C(=O)N(C)C2CCCC2)N(Cc2ccc(F)cc2)C(=O)c2ncn[nH]2)cc1OC (stereo unspecified),.,0.1,.,.,.,.
CCc1nc(-c2ccc(-c3ccc(OC)cc3)nc2OC)no1,152.3*,-48.2,-2.4,2.4,-22.9,6.4
CCc1nonc1NC(=O)c1oc2ccccc2c1C,-2.8,-10.8,-2.4,0.1,50.2*,0.0
O=C(COC(=O)C12CC3CC(CC(C3)C1)C2)Nc1nccs1,1.4,-2.7,3.9,8.6,52.0*,3.1
CCN(CC)c1ccc(C(=O)n2cnc3ccccc32)cc1,0.1,16.5,12.4,7.3,-0.2,39.6*
COCCCNC(=O)c1c(N)n(Cc2ccco2)c2nc3ccccc3nc12,117.7*,-155.7,i,5.5,-15.4,14.8
COc1cccc(-c2cnc(C(O)c3cc(C)c(OC)c(C)c3)[nH]2)c1 (stereo unspecified),-1.2,9.3,.,.,.,-2.6
COC(=O)c1sc(S(=O)(=O)Nc2c(C)nn(C)c2C)c(C(=O)OC)c1C,-3.0,-0.1,.,.,.,8.4
CC(=O)Nc1ccc(C=NNc2ccc(S(=O)(=O)Nc3ccccc3C(=O)O)cc2[N+](=O)[O-])cc1,-2.0,15.0,.,.,.,48.5*
SMILES,Mtb FBA inh,CCHFV vOTU inh,RecA splice inh,3CLpro inhibitor,DUSP3 inh,GDH-TPI counter
CCC(C(=O)NC1CCCC1)n1c(-c2cc3ccccc3[nH]2)nc2ccccc21 (stereo unspecified),.,-2.5,.,.,.,.
Cc1cccn2cc(-c3ccc(S(=O)(=O)N4CCOCC4)cc3)nc12,186.9*,-103.7,2.1,-4.4,-14.1,18.3
Cn1c(=O)c2c(C(=O)O)cc(-c3ccccc3)nc2n(Cc2ccccc2)c1=O,-2.3,5.8,-9.6,-4.6,43.9,-5.2
COc1ccccc1C1CC(c2ccc(NS(C)(=O)=O)cc2)=NN1C(=O)c1ccccc1 (stereo unspecified),-11.8,1.3,.,7.5,5.5,9.3
COc1cccc(CNC(=O)[C@H]2CCCN2C(=O)[C@H]2CCCN2C(=O)c2cccc(Cl)c2)c1,.,6.5,.,.,.,.
O=C(NCCc1ccccc1)c1coc(=O)c(Br)c1,23.6,-17.2,-1.0,-1.5,2.4,41.4*
COc1ccc(CNC(=O)COc2ccc(S(=O)(=O)N3CCOCC3)cc2C)cc1,-0.6,11.2,-0.4,-2.6,5.8,-9.1
Cc1ccc(C2C(C#N)=C(N)Oc3nc(-c4ccccc4)[nH]c32)o1 (stereo unspecified),-0.8,8.3,89.4*,-2.8,15.1,18.1
COc1ccccc1CCNC(=O)CSc1nc2c([nH]1)c(=O)n(C)c(=O)n2C,.,4.2,.,.,.,.
Cc1cnc(NC(=O)c2sc(Nc3ccccc3)nc2N)o1,-0.7,6.2,2.3,5.4,17.5,31.4*
O=C(N/N=C/c1ccc(F)cc1)c1cc[n+]([O-])cc1,-3.0,3.6,-3.8,1.9,17.0,11.9
CCOc1ccc(C(C(=O)Nc2ccc(F)cc2)N(C(=O)Cn2nnc3ccccc32)C2CC2)cc1 (stereo unspecified),-1.2,1.6,2.6,4.9,10.2,4.6
CN(C)c1ccc(/C=[N+](\[O-])C2N(c3ccccc3)C(=S)SC2(C)C)cc1 (stereo unspecified),-3.2,3.1,0.2,5.4,-0.8,33.3*
COc1ccccc1/C=N/NC(=S)NCc1ccco1,-3.7,-2.7,2.8,-2.8,23.3,37.9*
CCN(CC)S(=O)(=O)c1ccc(N/N=C/c2ccc(O)cc2O)nc1,-2.4,15.5,9.4,-2.0,7.4,39.8*
COC(=O)c1ccc(-c2cc(C(=O)O)c3cc4c(cc3n2)OCCO4)cc1,+,-66.3,2.2,-0.3,51.7*,21.0
CC(=O)c1ccc(OC(=O)Oc2ccc(C(C)=O)cc2)cc1,0.6,9.8,.,.,.,31.6*
COC(=O)c1nc(-c2ccccc2)oc1N(C)C,172.9*,-62.8,-1.6,0.6,-2.4,18.7
COC(=O)[C@]12CCCCC=C1N(Cc1ccc(OC)cc1)C(=O)[C@@H]2CC(=O)N1CCN(C(=O)c2ccco2)CC1,.,-0.9,.,.,.,.
CCNc1nnc(-c2ccncc2)s1,136.0*,-114.7,-3.0,-0.7,21.4,21.0
Cc1cccc(NC(=O)C2CCCN2S(=O)(=O)c2ccc(Cl)cc2)n1 (stereo unspecified),1.5,-4.7,-0.3,1.1,27.9,-3.8
